Several values for one entry are separate records, joined by “and”; a condition that tells them apart may be missing. Equal entries are not always repeated. In all, about 5,500 compounds went through this assay and about 2,000 (36%) were called active. Another 18% or so got no clear call; they are omitted. Cut-off read from the data, not from the text of the source: active = normalized growth mostly below about 0.91 (no sharp cut-off); inconclusive = no clear call, values can overlap the other calls; inactive = mostly above about 0.92. This is one part of the list.
Test: chemical genetic growth profiling, strain panel (AID 1159580);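 note: tested at 20 µM; growth read once vehicle control cultures reached saturation at 30 °C; 1 = growth at the plate median or of vehicle wells; lower values mean less growth of the strain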
Conditions: S. cerevisiae deletion strains, growth OD

Measured: normalized growth

O=C1c2ccccc2C(=O)c2c1ccc(O)c2O
active: locus YAL021C, strain ccr4, stronger effect = lower value 0.213 | locus YAL026C, strain drs2, stronger effect = lower value 0.273 | locus YAL030W, strain snc1, stronger effect = lower value 0.578 | locus YBL061C, strain skt5, stronger effect = lower value 0.44 | locus YBR009C, strain hhf1, stronger effect = lower value 0.532 | locus YBR021W, strain FUR4, stronger effect = lower value 0.671 | locus YBR023C, strain chs3, stronger effect = lower value 0.38 | locus YBR171W, strain sec66, stronger effect = lower value 0.681 | locus YBR229C, strain ROT2, stronger effect = lower value 0.399 | locus YBR231C, strain swc5, stronger effect = lower value 0.3 | locus YBR279W, strain paf1, stronger effect = lower value 0.512 | locus YCL011C, strain gbp2, stronger effect = lower value 0.501 | locus YCL016C, strain dcc1, stronger effect = lower value 0.564 | locus YCL029C, strain bik1, stronger effect = lower value 0.342 | locus YCL061C, strain MRC1, stronger effect = lower value 0.608 | locus YCL069W, strain vba3, stronger effect = lower value 0.52 | locus YCR088W, strain abp1, stronger effect = lower value 0.679 | locus YDL005C, strain med2, stronger effect = lower value 0.663 | locus YDL035C, strain GPR1, stronger effect = lower value 0.231 | locus YDL040C, strain nat1, stronger effect = lower value 0.703 | locus YDL074C, strain BRE1, stronger effect = lower value 0.178 | locus YDL101C, strain DUN1, stronger effect = lower value 0.235 | locus YDL185W, strain tfp1, stronger effect = lower value 0.816 | locus YDL192W, strain arf1, stronger effect = lower value 0.301 | locus YDR001C, strain nth1, stronger effect = lower value 0.722 | locus YDR069C, strain doa4, stronger effect = lower value 0.401 | locus YDR101C, strain arx1, stronger effect = lower value 0.549 | locus YDR137W, strain rgp1, stronger effect = lower value 0.261 | locus YDR159W, strain sac3, stronger effect = lower value 0.722 | locus YDR162C, strain NBP2, stronger effect = lower value 0.0628 | locus YDR297W, strain sur2, stronger effect = lower value 0.559 | locus YDR318W, strain mcm21, stronger effect = lower value 0.34 | locus YDR334W, strain swr1, stronger effect = lower value 0.298 | locus YDR335W, strain msn5, stronger effect = lower value 0.56 | locus YDR388W, stronger effect = lower value 0.149 | locus YDR392W, strain spt3, stronger effect = lower value 0.321 | locus YDR502C, strain sam2, stronger effect = lower value 0.391 | locus YEL003W, strain gim4, stronger effect = lower value 0.504 | locus YEL037C, strain rad23, stronger effect = lower value 0.552 | locus YEL061C, strain CIN8 (second series), stronger effect = lower value 0.694 | locus YEL061C, strain CIN8, stronger effect = lower value 0.39 | locus YER015W, strain faa2, stronger effect = lower value 0.39 | locus YER016W, strain bim1, stronger effect = lower value 0.675 | locus YER110C, stronger effect = lower value 0.412 | locus YER111C, strain swi4, stronger effect = lower value 0.566 | locus YER155C, strain BEM2 (second series), stronger effect = lower value 0.441 | locus YER155C, strain BEM2, stronger effect = lower value 0.276 | locus YER167W, strain BCK2, stronger effect = lower value 0.245 | locus YFR010W, strain ubp6, stronger effect = lower value 0.557 | locus YGL078C, strain dbp3, stronger effect = lower value 0.872 | locus YGL086W, strain mad1, stronger effect = lower value 0.291 | locus YGL167C, strain pmr1, stronger effect = lower value 0.554 | locus YGL173C, strain kem1, stronger effect = lower value 0.248 | locus YGL227W, strain vid30, stronger effect = lower value 0.777 | locus YGL240W, strain doc1, stronger effect = lower value 0.442 | locus YGL248W, strain PDE1, stronger effect = lower value 0.21 | locus YGL253W, strain hxk2, stronger effect = lower value 0.295 | locus YGR078C, strain PAC10, stronger effect = lower value 0.182 | locus YGR135W, strain pre9, stronger effect = lower value 0.394 | locus YGR252W, strain gcn5, stronger effect = lower value 0.456 | locus YHR013C, strain ard1, stronger effect = lower value 0.427 | locus YHR027C, strain rpn1, stronger effect = lower value 0.349 | locus YHR030C, strain SLT2, stronger effect = lower value 0.613 | locus YHR079C, strain IRE1 (second series), stronger effect = lower value 0.434 | locus YHR079C, strain IRE1, stronger effect = lower value 0.67 | locus YHR094C, strain hxt1, stronger effect = lower value 0.417 | locus YHR129C, strain ARP1, stronger effect = lower value 0.216 | locus YHR142W, strain chs7, stronger effect = lower value 0.339 | locus YHR200W, strain rpn10, stronger effect = lower value 0.488 | locus YIL066C, strain RNR3, stronger effect = lower value 0.174 | locus YIL073C, strain SPO22, stronger effect = lower value 0.221 | locus YIL125W, strain kgd1, stronger effect = lower value 0.864 | locus YIR030C, strain dcg1, stronger effect = lower value 0.466 | locus YJL092W, strain hpr5, stronger effect = lower value 0.665 | locus YJL095W, strain BCK1 (second series), stronger effect = lower value 0.22 | locus YJL095W, strain BCK1, stronger effect = lower value 0.0992 and 0.647 | locus YJL115W, strain asf1, stronger effect = lower value 0.644 | locus YJL129C, strain trk1, stronger effect = lower value 0.33 | locus YJL134W, strain LCB3, stronger effect = lower value 0.309 | locus YJL154C, strain vps35, stronger effect = lower value 0.718 | locus YJL164C, strain tpk1, stronger effect = lower value 0.414 | locus YJL166W, strain qcr8, stronger effect = lower value 0.446 | locus YJL168C, strain set2, stronger effect = lower value 0.52 | locus YJL187C, strain SWE1 (second series), stronger effect = lower value 0.192
inactive: locus YDR195W, strain ref2 0.892

From PubChem BioAssay AID1159580 (chemical genetic matrix, 2015)
